Test results reported in PubChem BioAssay AID504452 (The Scripps Research Institute Molecular Screening Center, 2011).
Activity calls are given as the source filed them. Rule as the data show it: active = activation above about 85%; inactive = the rest.

Target: Peroxisome proliferator-activated receptor gamma (Homo sapiens) (UniProt P37231)
Test: PPARg partial agonist activation, primary screen, cell-based, luciferase reporter, luminescence (AID 504452);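 also: Cos-1 cells carrying PPARgamma and a response element luciferase reporter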
Conditions: at 5 µM, stronger effect = higher value; activation (% of full agonist control): measured here: relative to full agonist control

Sequence of Peroxisome proliferator-activated receptor gamma (Homo sapiens) (P37231 whole entry, looked up): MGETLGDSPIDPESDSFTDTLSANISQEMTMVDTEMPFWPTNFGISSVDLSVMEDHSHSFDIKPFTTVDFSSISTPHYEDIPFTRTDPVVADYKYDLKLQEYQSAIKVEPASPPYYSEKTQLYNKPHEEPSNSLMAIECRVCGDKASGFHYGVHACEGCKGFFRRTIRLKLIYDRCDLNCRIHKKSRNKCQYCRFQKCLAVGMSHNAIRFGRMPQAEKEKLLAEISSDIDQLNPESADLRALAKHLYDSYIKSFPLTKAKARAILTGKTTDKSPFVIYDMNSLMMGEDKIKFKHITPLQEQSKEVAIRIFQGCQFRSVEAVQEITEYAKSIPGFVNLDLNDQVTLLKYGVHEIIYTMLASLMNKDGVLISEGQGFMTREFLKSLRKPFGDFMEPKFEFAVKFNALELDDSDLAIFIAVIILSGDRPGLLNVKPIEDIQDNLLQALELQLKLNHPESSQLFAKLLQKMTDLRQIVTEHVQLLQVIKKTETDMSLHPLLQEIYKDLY

SMILES | activation (% of full agonist control) [%] | activation (% of partial agonist control)
O=C(CC(C(=O)N1CCc2ccccc21)n1ccnc1)NCc1ccccc1 (configuration not stated) | 14.1 | 31.2% (inactive)
COc1ccc(CN(Cc2ccccn2)C(=O)CN2C(=O)C(C)Oc3ccccc32)cc1 (configuration not stated) | 38.6 | 85.4% (active)
O=C1C2CCCN2c2ccc(S(=O)(=O)N3CCOCC3)cc2N1Cc1cccc(C(F)(F)F)c1 (configuration not stated) | 32.4 | 71.8% (inactive)
O=C(c1cccc(N2C(=O)C3C4C=CC(C4)C3C2=O)c1)N1CCN(c2ccccc2Cl)CC1 (configuration not stated) | 41.1 | 91% (active)
CC(=O)Nc1cccc(-n2c(=O)n(Cc3ccccc3)c(=O)c3[nH]cnc32)c1 | 36.6 | 81.1% (inactive)
O=C(NCc1ccccc1F)C(=O)NCC1CCCN1S(=O)(=O)c1ccccc1 (configuration not stated) | 16.1 | 35.6% (inactive)
